Measurements: PubChem BioAssay AID1159580 (chemical genetic matrix, 2015)
Where “and” joins values, the source holds several entries; their conditions need not be identical. Identical values can stand only once. Hit rate of the full screen: of about 5,500 compounds, about 2,000 (36%) were called active. Not shown: some 18% with an inconclusive outcome. Cut-off read from the data, not from the text of the source: active = normalized growth mostly below about 0.91 (no sharp cut-off); inconclusive = no clear call, values can overlap the other calls; inactive = mostly above about 0.92. The list shows a part of the results.

Experiment: chemical genetic growth profiling, strain panel (AID 1159580);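 note: tested at 20 µM; growth read once vehicle control cultures reached saturation at 30 °C; 1 = growth at the plate median or of vehicle wells; lower values mean less growth of the strain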
Conditions: S. cerevisiae deletion strains, growth OD

Measured: normalized growth

CNC(C)C(O)c1ccccc1 (stereo not drawn)
inactive: locus YAL013W, strain DEP1, stronger effect = lower value 1 | locus YAL021C, strain ccr4, stronger effect = lower value 1.02 | locus YAL026C, strain drs2, stronger effect = lower value 0.997 | locus YAL030W, strain snc1, stronger effect = lower value 1.01 | locus YBL061C, strain skt5, stronger effect = lower value 1 | locus YBR009C, strain hhf1, stronger effect = lower value 0.993 | locus YBR021W, strain FUR4, stronger effect = lower value 1.01 | locus YBR023C, strain chs3, stronger effect = lower value 1.01 | locus YBR171W, strain sec66, stronger effect = lower value 1.02 | locus YBR229C, strain ROT2, stronger effect = lower value 1 | locus YBR231C, strain swc5, stronger effect = lower value 1.02 | locus YBR279W, strain paf1, stronger effect = lower value 1.01 | locus YCL011C, strain gbp2, stronger effect = lower value 1.01 | locus YCL016C, strain dcc1, stronger effect = lower value 1 | locus YCL029C, strain bik1, stronger effect = lower value 1.02 | locus YCL061C, strain MRC1, stronger effect = lower value 1.02 | locus YCL069W, strain vba3, stronger effect = lower value 1.02 | locus YCR088W, strain abp1, stronger effect = lower value 1.02 | locus YDL005C, strain med2, stronger effect = lower value 1.02 | locus YDL035C, strain GPR1, stronger effect = lower value 1.01 | locus YDL040C, strain nat1, stronger effect = lower value 1.01 | locus YDL074C, strain BRE1, stronger effect = lower value 1.02 | locus YDL101C, strain DUN1, stronger effect = lower value 1 | locus YDL134C, strain PPH21, stronger effect = lower value 1.01 | locus YDL185W, strain tfp1, stronger effect = lower value 1.01 | locus YDL192W, strain arf1, stronger effect = lower value 1.03 | locus YDR001C, strain nth1, stronger effect = lower value 1.01 | locus YDR069C, strain doa4, stronger effect = lower value 1.02 | locus YDR101C, strain arx1, stronger effect = lower value 1.03 | locus YDR137W, strain rgp1, stronger effect = lower value 1.03 | locus YDR150W, strain NUM1, stronger effect = lower value 1 | locus YDR159W, strain sac3, stronger effect = lower value 0.99 | locus YDR162C, strain NBP2, stronger effect = lower value 1 | locus YDR195W, strain ref2 0.995 | locus YDR297W, strain sur2, stronger effect = lower value 1.01 | locus YDR318W, strain mcm21, stronger effect = lower value 1.02 | locus YDR334W, strain swr1, stronger effect = lower value 1.02 | locus YDR335W, strain msn5, stronger effect = lower value 1.01 | locus YDR388W, stronger effect = lower value 1.02 | locus YDR392W, strain spt3, stronger effect = lower value 1 | locus YDR502C, strain sam2, stronger effect = lower value 1.02 | locus YEL003W, strain gim4, stronger effect = lower value 1.02 | locus YEL037C, strain rad23, stronger effect = lower value 1.01 | locus YEL061C, strain CIN8 (second series), stronger effect = lower value 1.02 | locus YEL061C, strain CIN8, stronger effect = lower value 1 | locus YER015W, strain faa2, stronger effect = lower value 1.02 | locus YER016W, strain bim1, stronger effect = lower value 1.01 | locus YER110C, stronger effect = lower value 1.04 | locus YER111C, strain swi4, stronger effect = lower value 1.01 | locus YER155C, strain BEM2 (second series), stronger effect = lower value 1.02 | locus YER155C, strain BEM2, stronger effect = lower value 1 | locus YER167W, strain BCK2, stronger effect = lower value 1 | locus YFR010W, strain ubp6, stronger effect = lower value 1.03 | locus YGL078C, strain dbp3, stronger effect = lower value 1.03 | locus YGL086W, strain mad1, stronger effect = lower value 1 | locus YGL167C, strain pmr1, stronger effect = lower value 1.02 | locus YGL173C, strain kem1, stronger effect = lower value 1.01 | locus YGL227W, strain vid30, stronger effect = lower value 1.01 | locus YGL240W, strain doc1, stronger effect = lower value 1.04 | locus YGL248W, strain PDE1, stronger effect = lower value 1.01 | locus YGL253W, strain hxk2, stronger effect = lower value 1.01 | locus YGR078C, strain PAC10, stronger effect = lower value 1.01 | locus YGR135W, strain pre9, stronger effect = lower value 1.03 | locus YGR252W, strain gcn5, stronger effect = lower value 1.01 | locus YHR013C, strain ard1, stronger effect = lower value 1.02 | locus YHR027C, strain rpn1, stronger effect = lower value 1.02 | locus YHR030C, strain SLT2, stronger effect = lower value 1 and 1.02 | locus YHR079C, strain IRE1 (second series), stronger effect = lower value 1.02 | locus YHR079C, strain IRE1, stronger effect = lower value 1.04 | locus YHR094C, strain hxt1, stronger effect = lower value 1.03 | locus YHR129C, strain ARP1, stronger effect = lower value 1 | locus YHR142W, strain chs7, stronger effect = lower value 1.02 | locus YHR200W, strain rpn10, stronger effect = lower value 1.02 | locus YIL066C, strain RNR3, stronger effect = lower value 1 | locus YIL073C, strain SPO22, stronger effect = lower value 1.06 | locus YIL125W, strain kgd1, stronger effect = lower value 1.02 | locus YIR030C, strain dcg1, stronger effect = lower value 1.02 | locus YJL092W, strain hpr5, stronger effect = lower value 1.01 | locus YJL095W, strain BCK1 (second series), stronger effect = lower value 1.01 | locus YJL095W, strain BCK1, stronger effect = lower value 0.99 and 0.983 | locus YJL115W, strain asf1, stronger effect = lower value 1.03 | locus YJL129C, strain trk1, stronger effect = lower value 1.03 | locus YJL134W, strain LCB3, stronger effect = lower value 1 | locus YJL154C, strain vps35, stronger effect = lower value 1.01 | locus YJL164C, strain tpk1, stronger effect = lower value 1.01 | locus YJL166W, strain qcr8, stronger effect = lower value 1.03 | locus YJL168C, strain set2, stronger effect = lower value 1.02 | locus YJL187C, strain SWE1 (second series), stronger effect = lower value 1
